L929 necroptosis: L929 zVAD cell death inhibition; AID 1377; viability rescue, % at 10 µM; actives 0.38% (n = 220,000); L929 zVAD necroptosis rescue, ATP luminescence, 24 h; with zVAD 60 µM;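 active = activation, scaled between plate controls, above about 75%, limit read from the data; inactive = activation under that limit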
Hsp70 activator: Hsp70 transcriptional activation, primary screen | actives 0.04% (n = 200,000) | activation, % at 10 µM | HeLa Hsp70 promoter luciferase reporter, luminescence; scaled: vehicle 0, proteasome-inhibitor control 100% | AID 1203;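 active = activation above the mean across all tested compounds plus 3 SD, cutoff set per campaign, cut at about 5.5% in these data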
HSF1 activator: increases HSF-1 driven luciferase reporter signal; NIH3T3-HGL HSF-1 luciferase reporter, MG132, 8 h; 100% = twice DMSO control signal; activation, % at 9 µM; actives 1.7% (n = 300,000); AID 504408;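 active = mean replicate activation of at least 50% with a set share of replicates each reaching 50%; inconclusive = only one of those two conditions met; inactive = mean below 50% and too few replicates reaching it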
TNF necrop inh: inhibitors of TNF-alpha induced necroptosis in Jurkat FADD-/- cells. activation (protection from cell death), % at 10 µM. Jurkat FADD-/- TNF necroptosis rescue, ATP luminescence, 24 h; 0 = TNF only, 100 = no-TNF cells. actives 0.068% (n = 220,000). AID 463075;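 active = activation, meaning protection from cell death, of at least 50% relative to plate controls; inactive = activation below 50%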;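 also: necroptosis triggered by 40 ng/mL TNF-alpha added together with compound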
zVAD necrop conf: confirmed blocker of zVAD induced death in L929 cells; shares compounds with L929 necroptosis; L929 zVAD-induced necroptosis rescue, ATP luminescence, 24 h; activation (protection from necroptosis), % at 10 µM; actives 16% (n = 760);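 active = mean protection from necroptosis of at least 50% over duplicate tests; inactive = mean protection below 50%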
A number is an active result; n = inactive; u = inconclusive; x = no result given. In the library only some 1.9% were active in any assay of this set; here they are far more common.

SMILES | L929 necroptosis | Hsp70 activator | HSF1 activator | TNF necrop inh | zVAD necrop conf
O=C(CS(=O)(=O)c1ccccc1)Nc1nccs1 | x | x | n | x | x
C(=N\Nc1ccccn1)/c1ccc2c(c1)OCCO2 | 82.6 | n | 60.9 | n | n
CC(C)(C)c1csc(N/N=C/c2cccnc2)n1 | 77 | n | n | n | n
Cc1cc(C(=O)N/N=C/c2cccs2)n[nH]1 | 81.9 | n | n | n | n
CC(=O)Nc1ccc(/C=C/c2noc(-c3ccccc3O)n2)cc1 | x | x | n | x | x
Cc1nc2nc(SCc3ccccc3)[nH]n2c(=O)c1CCC(C)C | x | x | n | x | x
COc1ccc2nc(NC(=O)CCNC(=O)c3ccccc3Cl)sc2c1 | 78 | n | n | n | n
CC(C)c1ccc(-n2cnn(-c3ncccc3[N+](=O)[O-])c2=O)cc1 | 78 | n | 54 | n | n
CCOC(=O)CCC(=O)NNC(=O)c1ccc(NC(=O)c2ccccc2)cc1 | 75 | n | n | n | n
CC(C)(C)/C(O)=C/c1nc2ccccc2oc1=O | 88 | n | n | n | n
COc1ccccc1NC(=O)CN1CCCCC1 | n | n | n | n | x
O=C(COC(=O)C1CCCC1)Nc1ncc(Cl)cc1Cl | x | x | n | x | x
COc1ccc(CC(=O)Nc2ccc(-c3cn4ccc(C)cc4n3)cc2)cc1 | 81.3 | n | u | n | n
Cc1cc(C)nc(N2CCN(C(=O)CCC(=O)Nc3nnc(C(C)C)s3)CC2)n1 | 76 | x | n | n | n
CCN1CCN(Cc2ccc(NC(=O)c3cc(NC(=O)N4CCNC4=O)cc(OC)c3)cc2C(F)(F)F)CC1 | 77.8 | x | n | n | 64.3
O=C(CN1C2=NCCCN2c2ccccc21)c1ccc([N+](=O)[O-])cc1 | n | n | n | n | x
COc1cccc(CNC2CCCC2)c1 | n | n | n | n | x
CCN(CCO)c1ccc(N=Nc2cc(C)[nH]n2)cc1 | 85.2 | x | n | n | n
N#C/C(=C/c1ccc(C(=O)O)cc1)C(=O)Nc1ccccc1 | n | n | n | n | x
Cn1nc(C(F)(F)F)cc1-c1ccc(S(N)(=O)=O)s1 | n | x | n | n | x
CC(/C=C/c1ccccc1)=N/NC(=O)CCC(=O)Nc1ccccc1C | n | n | n | n | x
CCN1C(=O)/C(=C/c2ccc(C)s2)NC1=S | 98 | n | n | n | 94
Cn1nc(C(C)(C)C)cc1NC(=O)Nc1ccc(F)cc1F | n | x | n | n | x
O=C(Nc1nccs1)c1ccc(-c2ccc(F)cc2)o1 | 83 | n | 73 | n | n
Cn1cc(C(=O)N/N=C/c2cccs2)c2ccccc21 | 80.7 | n | n | n | n
SMILES | L929 necroptosis | Hsp70 activator | HSF1 activator | TNF necrop inh | zVAD necrop conf
COc1cccc(CN2C(=O)C3CCCN3c3ccc(S(=O)(=O)N4CCOCC4)cc32)c1 (centres undefined) | n | n | n | n | x
O=C(COc1ccccc1Cl)Nc1ccccc1C(=O)N1CCCCC1 | x | x | n | x | x
CCOC(=O)c1cnc2oc3ccccc3n2c1=O | x | x | n | x | x
Cc1nn(Cc2ccccc2)c(N)c1-c1ccccc1 | n | n | x | n | x
Nc1c(-c2ccc(Cl)cc2)cnn1-c1ccccc1 | x | x | n | x | x
CSc1sc(C(=O)N2CCCCC2)c(-c2cccs2)c1C#N | n | x | n | n | x
CCN1CCN(Cc2ccc(NC(=O)c3ccc(C)c(NC(=O)c4csc(-c5ccncc5)n4)c3)cc2C(F)(F)F)CC1 | 84.4 | x | n | n | 80.7
COc1ccccc1N1CCN(Cc2cnc3ccc(Cl)cn23)CC1 | x | x | n | x | x
Nc1ccc(Nc2nc3ccccc3[nH]2)cc1 | x | x | n | x | x
CC(=O)N(C(C)=O)c1ncc2c([nH]c3ccccc32)c1C#N | 87 | n | n | n | n
COC(=O)c1ccc(N2CCN(C)CC2)c(NC(=O)c2cccs2)c1 | x | x | n | x | x
CC(C)(C)c1ccc(/C=N/N2CCN(c3ccccn3)CC2)cc1 | 82 | x | n | n | n
O=S(=O)(c1cccc(Br)c1)N1CCN(CCc2ccccc2)CC1 | x | x | n | x | x
COc1ccccc1NC(=O)c1ccc(-c2nn(C)c(=O)c3ccccc23)cc1 | 78 | n | n | n | n
CCOc1ccc(NC(=O)Nc2ccc3nccnc3c2)cc1 | 92 | n | n | n | n
C[N+](C)=C1SCC(C)(/C=N/O)S1 (centres undefined) | n | x | n | n | x
COc1ccc(OCc2nnc(NC(=O)Nc3ccccc3F)s2)cc1 | 83.4 | x | n | n | n
Cn1nccc1C(=O)OCC(=O)Nc1ccccc1Cl | x | x | n | x | x
CCOC(=O)c1cccnc1SCC(=O)Nc1ccc(C)cc1 | n | n | n | n | x
Cc1cc(C)cc(NC(=O)CSc2nc3c(c(=O)[nH]2)CN(Cc2ccc(F)cc2)CC3)c1 | n | n | n | n | x
CCOC(=O)c1c(N)nn(C(=O)c2ccccc2F)c1-c1ccc(OC)cc1 | 77.8 | n | n | n | n
CC(=O)c1cnc(Nc2ccc(C)cc2)s1 | 84 | n | n | n | n
Cc1ccc(N=c2oc3cc(O)ccc3cc2C(N)=O)cc1 | 78.6 | n | n | n | n
O=C(Nc1ccccc1)n1ccc(-c2ccc(-n3ccnc3)cc2)n1 | 76 | n | n | n | n
O=C(Nc1ccc(Cl)cc1)OCc1cn(-c2ccc(Cl)cc2)nn1 | n | n | n | n | x
SMILES | L929 necroptosis | Hsp70 activator | HSF1 activator | TNF necrop inh | zVAD necrop conf
S=C(NCCc1ccc(Cl)cc1)NC1CCCC1 | n | n | n | n | x
CC(C)COc1ccc(C(=O)OCC(=O)N(C)CC(=O)Nc2ccc(F)cc2)cc1 | x | x | n | x | x
O=C1[C@H]2[C@@H](c3ccc(F)cc3)N3C(=O)N(c4ccc(Br)cc4)C(=O)[C@@]3(Cc3ccccc3)[C@H]2C(=O)N1C1CCCCC1 | x | x | n | x | x
Cc1[nH][nH]c(=O)c1C(c1c(C)[nH][nH]c1=O)c1cn(C)c2ccccc12 | 80 | n | x | n | n
Cc1ccc(C(=O)Nc2cccc(C(F)(F)F)c2)cc1Nc1ccccn1 | 79.2 | x | n | n | 65.1
CCOC(=O)C1CCCN(C(=O)CCNS(=O)(=O)c2cc(Br)cnc2N)C1 (centres undefined) | x | x | n | x | x
Fc1cccc(Cl)c1CNn1cn[nH]c1=S | n | n | n | n | x
CCN(c1ccccc1)S(=O)(=O)c1ccc(Oc2ccc(-n3ccnc3)cc2)nc1 | 87 | n | n | n | n
Cc1ccc2c(C)nc(Nc3nc(CSc4nc5ccccc5[nH]4)cc(=O)[nH]3)nc2c1 | 87 | n | n | n | 53
Cc1csc(N/N=C/c2c(F)cccc2Cl)n1 | x | x | n | x | x
CCOC(=O)C1C(=O)NC(SCC(=O)Nc2nccs2)=C(C#N)C1c1ccccc1OCC (centres undefined) | 88.2 | n | n | n | 67.1
Cc1cccc(NC(=O)Nc2ccc(C)c(C)c2)n1 | 75.0 | n | n | n | n
O=c1cc(-c2ccc(O)c(O)c2)oc2cc(O)cc(O)c12 | 84.6 | x | n | n | n
CS(=O)(=O)N(CC(=O)Nc1ccc(F)c(F)c1)c1cccc([N+](=O)[O-])c1 | n | n | n | n | x
COC(=O)c1ccc(COc2ccc(CNCc3ccc(Cl)cc3)cc2)cc1 | x | x | n | x | x
CCCn1c(=O)c(-c2nc3ccccc3[nH]2)c(O)c2ccccc21 | n | n | n | n | x
